The values below come from PubChem BioAssay (NCI).

SMILES strings stand for the structures. This is part of a sample that, as a whole, favours compounds with a hit. Of some 83,000 tested, about 20% had one in any assay.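 Compound tested at a single concentration for 48 hours in 96-well plates; a percent growth value below 10 was scored as active.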 Unmarked numbers belong to inactive results. Activity calls are given as the source filed them.

Some test systems named below: SK-MEL-2 melanoma; EKVX NSCLC; SN12C renal; UO-31 renal; TK-10 renal; ACHN renal; CAKI-1 renal; CCRF-CEM leukemia; MOLT-4 leukemia; SR leukemia; RPMI-8226 leukemia; OVCAR-8 ovarian; OVCAR-5 ovarian; OVCAR-4 ovarian; SK-OV-3 ovarian; IGROV1 ovarian; OVCAR-3 ovarian; HS 578T breast; NCI/ADR-RES ovarian; A498 renal.
Holding throughout (test): NCI-60 one-dose screen, 48 h (100 = growth as untreated, 0 = no growth, -100 = all killed)
Common to all, as to conditions: 10 µM unless noted

Regarding `N#C/C(=C\c1cccc2cnccc12)N1N=NC2C=CC=CC21` (configuration not stated), the growth in the test on SK-MEL-2 melanoma is 61.3%; with EKVX NSCLC it was 40.4%; with SN12C renal, 30.7%; with UO-31 renal, 27.2%; with TK-10 renal, 55.6%; in the test with ACHN renal, 19.2%. Moreover, the growth was 27% in the test with CAKI-1 renal; 10.2% with CCRF-CEM leukemia; 31.7% in the test on MOLT-4 leukemia; 26.3% in the test on SR leukemia; 18.8% in the test with RPMI-8226 leukemia; 42.9% with OVCAR-8 ovarian. Besides, the growth in the test with OVCAR-5 ovarian is 51.8%; in the test on OVCAR-4 ovarian it was 25.2%; in the test on SK-OV-3 ovarian, 86.1%; in the test with IGROV1 ovarian it was 27.9%; in the test on OVCAR-3 ovarian, 6.92% (active); with HS 578T breast it was 24.2%. The growth in the test with NCI/ADR-RES ovarian was 42.7%.
Take `CCOC(=O)c1cc(C(=O)c2cc(OC)cc(OC)c2)n2ccccc12`: the growth was 41.7% with SK-MEL-2 melanoma; 73.7% with EKVX NSCLC; 66.9% in the test with SN12C renal; 62% with UO-31 renal; 55.9% with TK-10 renal; 48.6% in the test on ACHN renal. In addition, the growth was 42.2% with CAKI-1 renal; 34.6% in the test with CCRF-CEM leukemia; 30.6% in the test with MOLT-4 leukemia; 16.3% in the test with SR leukemia; 27.6% in the test on RPMI-8226 leukemia; 42.2% with OVCAR-8 ovarian. For the same molecule, the growth with OVCAR-5 ovarian is 95.2%; with OVCAR-4 ovarian it was 72.4%; in the test on SK-OV-3 ovarian it was 35.8%; in the test with IGROV1 ovarian, 52.7%; in the test with OVCAR-3 ovarian it was -5.04% (active); in the test with HS 578T breast, 39.4%. Besides, in the test with NCI/ADR-RES ovarian, the growth is 12.4%.
Consider `COC(=O)[C@H](C)NC(=O)[C@@H]1CCCN1C(=O)CNC(=O)[C@H](C)N`, for which the growth in the test with SK-MEL-2 melanoma was 113%; in the test with EKVX NSCLC it was 89.6%; in the test with SN12C renal, 105%; in the test on UO-31 renal, 91.2%; in the test with TK-10 renal it was 95.5%; in the test with ACHN renal, 108%. Also, the growth in the test on CAKI-1 renal was 88.4%; in the test on CCRF-CEM leukemia, 115%; in the test with MOLT-4 leukemia, 102%; in the test with SR leukemia, 114%; in the test with RPMI-8226 leukemia, 116%; in the test on OVCAR-8 ovarian it was 105%. The growth in the test with OVCAR-5 ovarian is 114%; in the test with OVCAR-4 ovarian, 89.1%; with SK-OV-3 ovarian, 102%; in the test with IGROV1 ovarian, 109%; in the test with OVCAR-3 ovarian, 112%; in the test on HS 578T breast, 99.8%. Further, in the test on NCI/ADR-RES ovarian, the growth is 106%.
For the molecule `O=C(Oc1ccccc1)c1cc(O)c(O)c(O)c1`, the growth with SK-MEL-2 melanoma is 125%; in the test on EKVX NSCLC, 52.2%; with SN12C renal, 66.1%; in the test on UO-31 renal, 53.8%; in the test on TK-10 renal, 81%; with ACHN renal it was 62.6%. In addition, the growth in the test on CAKI-1 renal is 33.6%; in the test on A498 renal, 87.3%; with CCRF-CEM leukemia, 26.6%; with MOLT-4 leukemia, 62.5%; with SR leukemia, 32.9%; in the test with RPMI-8226 leukemia, 65.7%. Further, the growth is 71.4% in the test with OVCAR-8 ovarian; 107% in the test with OVCAR-5 ovarian; 63.7% with OVCAR-4 ovarian; 76% with IGROV1 ovarian; 18.1% with OVCAR-3 ovarian; 39.9% in the test with HS 578T breast. For the same molecule, the growth in the test on NCI/ADR-RES ovarian was 61.1%.
As for `COc1cc(/C=N/NC(=O)c2ccc3nc(-c4ccc(Cl)cc4)[nH]c3c2)cc(OC)c1OC`, the growth is 83.6% in the test with SK-MEL-2 melanoma; 95.8% in the test with EKVX NSCLC; 68.5% in the test with SN12C renal; 88.3% in the test with UO-31 renal; 77.4% in the test with TK-10 renal; 67.4% in the test with ACHN renal. Besides, the growth is 76% in the test with CAKI-1 renal; -1.95% (active) with A498 renal; 36.6% in the test on CCRF-CEM leukemia; 41.6% with MOLT-4 leukemia; 45.7% with SR leukemia; 19.9% in the test with RPMI-8226 leukemia. Also, the growth was 60.5% with OVCAR-8 ovarian; 172% in the test with OVCAR-5 ovarian; 102% in the test with OVCAR-4 ovarian; 68.4% in the test with IGROV1 ovarian; 61.6% with OVCAR-3 ovarian; 48.3% in the test on HS 578T breast. Besides, the growth in the test with NCI/ADR-RES ovarian was 106%.
For `Clc1ccc2c(NCCCn3cnc4c(N5CCCC5)nc(Cl)nc43)ccnc2c1`, the growth with SK-MEL-2 melanoma is 89.6%; in the test on EKVX NSCLC it was 96.4%; in the test with SN12C renal, 94.3%; in the test on UO-31 renal it was 77.4%; in the test with TK-10 renal, 102%; with ACHN renal it was 91.8%. Besides, the growth with CAKI-1 renal was 90.8%; with A498 renal it was 94.4%; in the test on CCRF-CEM leukemia, 104%; with MOLT-4 leukemia, 92.3%; in the test on SR leukemia, 84.2%; with RPMI-8226 leukemia, 115%. In addition, the growth in the test on OVCAR-8 ovarian was 103%; with OVCAR-5 ovarian, 101%; in the test on OVCAR-4 ovarian, 100%; in the test on IGROV1 ovarian, 89%; in the test with OVCAR-3 ovarian, 101%; in the test on HS 578T breast, 104%. Further, the growth with NCI/ADR-RES ovarian was 93.3%.
On to `CCOC(=O)/C(=C\c1ccccc1Cl)P(=O)(OCC)OCC`, for which the growth with SK-MEL-2 melanoma was 68.1%; in the test on EKVX NSCLC, 73.1%; in the test with SN12C renal it was 68%; in the test with UO-31 renal, 53.9%; in the test on TK-10 renal, 75.5%; in the test on ACHN renal, 52.8%. The growth in the test on CAKI-1 renal was 75%; in the test on A498 renal, 103%; in the test with CCRF-CEM leukemia, 19.5%; in the test on MOLT-4 leukemia, 25.1%; in the test on SR leukemia it was -0.778% (active); with RPMI-8226 leukemia, 7.93% (active). Besides, the growth was 59.1% with OVCAR-8 ovarian; 82.4% with OVCAR-5 ovarian; 75.1% in the test with OVCAR-4 ovarian; 65.7% with IGROV1 ovarian; 56.1% in the test with OVCAR-3 ovarian; 80.3% in the test on HS 578T breast. Further, the growth in the test with NCI/ADR-RES ovarian is 44%.
Take `COc1ccc(C2=C/C(=C\c3ccccc3O)C(=O)N2Cc2ccccc2)cc1`: the growth in the test on SK-MEL-2 melanoma is 51.4%; with EKVX NSCLC, 82.1%; with SN12C renal it was 95.8%; with UO-31 renal it was 68.4%; with TK-10 renal, 85.3%; in the test on ACHN renal, 93.4%. The growth was 93.2% in the test with CAKI-1 renal; 73.4% with CCRF-CEM leukemia; 66.8% in the test on MOLT-4 leukemia; 45.2% in the test with SR leukemia; 63% in the test on RPMI-8226 leukemia; 70.9% in the test on OVCAR-8 ovarian. Moreover, the growth with OVCAR-5 ovarian was 111%; in the test on OVCAR-4 ovarian, 92.6%; with SK-OV-3 ovarian, 73.8%; in the test on IGROV1 ovarian it was 77.5%; with OVCAR-3 ovarian it was 92.9%; with HS 578T breast, 74.8%. In the test on NCI/ADR-RES ovarian, the growth is 79.9%.
